A short description of experiment [1]: cAMP Responsive Elements (CRE) small molecule antagonists, cell-based qHTS assay: qHTS cell viability counter screen (AID 2060913). Note: nearly all actives have a fitted effect of over 40% in size. The method in brief:
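Cytotoxicity counter screen multiplexed with the CRE-bla antagonist read: HEK293T cells in DMEM with dialyzed FBS and 25 mM HEPES were treated 3 hrs under 0.25 uM final NKH477, then viability measured by CellTiter-Glo luminescence.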
For orientation: Quantitative high-throughput screening tests each substance at several concentrations.

Experiment [2] can be described thus: cAMP Responsive Elements (CRE) small molecule agonists, cell-based qHTS assay: qHTS cell viability counter screen (AID 2060914).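 Note: viability read after 3 h of compound exposure; nearly all actives have a fitted effect of over 50% in size.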 The method in brief: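 CRE-bla HEK 293T cells, plated 18 h at 37 °C, were exposed to compounds for 3 h at 37 °C/5% CO2. Viability was then measured in the same wells by CellTiter-Glo luminescence after 30 min at room temperature.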

“And” between values parts separate entries of the source, which are not always exact repeats. Identical values can stand only once. Records with an inconclusive call do not appear. Unmarked numbers belong to inactive results. The source made the active and inactive calls. Calls come from the whole dose curve; as a rule, active = well fitted cell-killing curve with a large enough effect in the repeat runs; inconclusive = weak or mixed curves, or effect the other way; inactive = flat fitted curve, though single readings scatter.
% is set by controls: 0 for no effect and ±100 for the full control effect; potency is the fitted concentration of half-maximal effect.

As to `O=NN1CCCCCC1`, the Potency entry in experiment [1] and in experiment [2] was “inactive” throughout.
With `O=[N+]([O-])CCO`, the Potency result in experiment [1] and in experiment [2] was “inactive” in each case.
As for `C#CCN(C)[C@H](C)Cc1ccccc1`, the Potency entry in experiment [1] and in experiment [2] was “inactive” each time.
`Cc1cc(-c2ccc(N)c(C)c2)ccc1N`: the Potency entry in experiment [1] and in experiment [2] was “inactive” each time.
Turning to `CC1Sc2c(C(=O)O)c(=O)c3cc(F)c(N4CCNCC4)cc3n21` (stereo not given), the Potency result in experiment [1] and in experiment [2] was “inactive” each time.
On to `CCCCC1C(=O)NC(=O)N(C2CCCCC2)C1=O` (stereo not given), for which the Potency entry in experiment [1] and in experiment [2] was “inactive” in each case.
As for `ClC(Cl)C(Cl)Cl`, the Potency entry in experiment [1] and in experiment [2] was “inactive” in each case.
On to `O=C(O)Cc1ccccc1`, for which the Potency entry in experiment [1] and in experiment [2] was “inactive” in each case.
In the case of `CC[N+]1(CCOC(=O)C(O)(c2ccccc2)c2ccccc2)CCCCC1`, the Potency entry in experiment [1] and in experiment [2] was “inactive” throughout.
As for `CC(=O)O`, the Potency result in experiment [1] and in experiment [2] was “inactive” throughout.
For the compound `CCCCOCC1CO1` (stereo not given), the Potency entry in experiment [1] and in experiment [2] was “inactive” in each case.
For `Cl[C@H]1OCCO[C@@H]1Cl`, the Potency entry in experiment [1] and in experiment [2] was “inactive” in each case.
For `O=S(=O)(Cl)Cl`, the Potency entry in experiment [1] and in experiment [2] was “inactive” throughout.
With `COc1cc(-c2ccc(N)c(OC)c2)ccc1N`, the Potency entry in experiment [1] and in experiment [2] was “inactive” each time.
With `CC(Cc1ccccc1)NCCCCl` (stereo not given), the Potency result in experiment [1] and in experiment [2] was “inactive” in each case.
`Oc1cc(Cl)ccc1Oc1ccc(Cl)cc1Cl`: the results for the Potency in experiment [1] and in experiment [2] were 44.3 µM (active) and 62.6 µM (active), respectively.
Regarding `COc1ccc(OC)c(CC(C)N)c1` (stereo not given), the Potency entry in experiment [1] and in experiment [2] was “inactive” throughout.
On to `C[C@H](CN1CCOCC1)C(C(=O)N1CCCC1)(c1ccccc1)c1ccccc1`, for which the Potency entry in experiment [1] and in experiment [2] was “inactive” throughout.
Take `COc1c2c(cc3c1OCO3)CCN(C)C2`: the Potency result in experiment [1] and in experiment [2] was “inactive” throughout.
`O=C(Cl)c1ccccc1F`: the Potency result in experiment [1] and in experiment [2] was “inactive” each time.
For the compound `CC(=O)[O-].CC(=O)[O-].O.O.[Cd+2]`, the Potency in experiment [1] was 53.7 µM (active). Moreover, the Potency entry in experiment [2] is “inactive”.
Take `O=C(O)CC[N+](=O)[O-]`: the Potency result in experiment [1] and in experiment [2] was “inactive” in each case.
As to `CCN(CC)C(=S)S`, the Potency entry in experiment [1] and in experiment [2] was “inactive” throughout.
As for `CC(=O)[O][Sn]([c]1ccccc1)([c]1ccccc1)[c]1ccccc1`, the Potency was 6.11 µM (active) in experiment [1] and 30.6 µM (active) in experiment [2].
`Clc1ccccc1-c1ccccc1Cl`: the Potency result in experiment [1] and in experiment [2] was “inactive” each time.
On to `CCOC(=O)CC(=O)CCl`, for which the Potency entry in experiment [1] and in experiment [2] was “inactive” each time.
As for `O=C(NC(O)C(Cl)(Cl)Cl)NC(O)C(Cl)(Cl)Cl` (stereo not given), the Potency result in experiment [1] and in experiment [2] was “inactive” throughout.
Regarding `O=C(CCl)C(Cl)Cl`, the Potency entry in experiment [1] and in experiment [2] was “inactive” throughout.
With `NC(=O)CN1CCCC1=O`, the Potency entry in experiment [1] and in experiment [2] was “inactive” in each case.
Regarding `CC(=O)C1CCOC1=O` (stereo not given), the Potency entry in experiment [1] and in experiment [2] was “inactive” each time.
In the case of `Cc1ccc(-c2nc3ccc(C)cn3c2CC(=O)N(C)C)cc1`, the Potency entry in experiment [1] and in experiment [2] was “inactive” in each case.
With `Cc1ccccc1C(=O)Nc1cccc(OC(C)C)c1`, the Potency entry in experiment [1] and in experiment [2] was “inactive” each time.
In the case of `c1ccc2c(c1)CCCC2`, the Potency entry in experiment [1] and in experiment [2] was “inactive” throughout.
For `CC(=O)CCC(C)=O`, the Potency result in experiment [1] and in experiment [2] was “inactive” in each case.
For the compound `COc1cc2c(cc1OC)[C@@]13CCN4CC5=CCO[C@H]6CC(=O)N2[C@H]1[C@H]6[C@H]5C[C@H]43`, the Potency entry in experiment [1] and in experiment [2] was “inactive” each time.
Consider `CC(=O)[O][Hg][c]1ccccc1`, for which the Potency in experiment [1] is 12.1 µM (active) and 12.2 µM (active) and 16.8 µM (active); in experiment [2] it was 10.8 µM (active) and 13.7 µM (active).
As to `C=CC1(C)OC(=O)N(c2cc(Cl)cc(Cl)c2)C1=O` (stereo not given), the Potency result in experiment [1] and in experiment [2] was “inactive” in each case.
For `CCCC(C)(COC(N)=O)COC(=O)NC(C)C` (stereo not given), the Potency entry in experiment [1] and in experiment [2] was “inactive” in each case.
Regarding `[Cl][Sb]([Cl])[Cl]`, the Potency result in experiment [1] and in experiment [2] was “inactive” throughout.
On to `CCC(C)c1cc([N+](=O)[O-])cc([N+](=O)[O-])c1OC(=O)C=C(C)C` (stereo not given), for which the Potency result in experiment [1] and in experiment [2] was “inactive” throughout.
Regarding `COc1ccc2c3c1O[C@H]1[C@H](O)CC[C@H]4[C@@H](C2)N(C)CC[C@@]341`, the Potency result in experiment [1] and in experiment [2] was “inactive” in each case.
Consider `CCC(Cl)CCl` (stereo not given), for which the Potency result in experiment [1] and in experiment [2] was “inactive” each time.
With `C#C[C@]1(O)CC[C@H]2[C@@H]3CCC4=CC(=O)CC[C@]4(C)[C@H]3CC[C@@]21C`, the Potency result in experiment [1] and in experiment [2] was “inactive” throughout.
As for `CCS(=O)(=O)C(C)(C)S(=O)(=O)CC`, the Potency result in experiment [1] and in experiment [2] was “inactive” throughout.
As for `O=C(O)C(Cl)(Cl)Br`, the Potency result in experiment [1] and in experiment [2] was “inactive” throughout.
With `Cc1ccc2nc3sc(=O)sc3nc2c1`, the viability change, negative = cytotoxic in experiment [1] is 10.1% [at 18.9 µM]. The activity change, negative = cytotoxicity in experiment [2] is -6.15% [at 18.9 µM].
On to `O=c1oc2ccccc2c(O)c1Cc1c(O)c2ccccc2oc1=O`, for which the Potency entry in experiment [1] and in experiment [2] was “inactive” throughout.
As for `CCCCCCCCCCCCN(C)C`, the Potency entry in experiment [1] and in experiment [2] was “inactive” throughout.
Turning to `Oc1ccc(C2(c3ccc(O)cc3)CCCCC2)cc1`, the Potency entry in experiment [1] and in experiment [2] was “inactive” in each case.
Take `Cc1cccc(OP(=O)(Oc2cccc(C)c2)Oc2cccc(C)c2)c1`: the Potency result in experiment [1] and in experiment [2] was “inactive” each time.
Turning to `N#CN=C(N)N`, the Potency result in experiment [1] and in experiment [2] was “inactive” throughout.
As for `CNC(=O)Oc1cccc2ccccc12`, the Potency entry in experiment [1] and in experiment [2] was “inactive” each time.
Take `O=C(Nc1ccccc1)N(Cc1ccc(Cl)cc1)C1CCCC1`: the Potency result in experiment [1] and in experiment [2] was “inactive” throughout.
Regarding `CON(C)C(=O)Nc1ccc(Cl)cc1`, the Potency entry in experiment [1] and in experiment [2] was “inactive” throughout.
On to `CCC(C)(C)O`, for which the Potency entry in experiment [1] and in experiment [2] was “inactive” each time.

For the origin of these results see PubChem BioAssay (Tox21).
